Drawing on PubChem BioAssay, this text covers composite z-score and z-score for five molecules.

Active and inactive are the calls of the source.

Assay [1] can be described thus: small molecules captured by biotinylated probe aFSTL3 – biochemical, small-molecule microarray, fluorescence 635/667, stem cell growth factor project, primary screen (AID 1064).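 Note: measures binding of the biotinylated anti-FSTL3 antibody to printed compounds.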 As to conditions: higher = more signal.
A short description of assay [2]: binders from COS7 lysate, DM2A8 probe, primary screen, torsin A project, cell lysate, small-molecule microarray, fluorescence 635/667 (AID 1065). Conditions: higher = more signal, COS7 lysate expressing mutant human TOR1A.
Assay [3] can be described thus: small molecules captured by biotinylated probe aFGF2 – biochemical, small-molecule microarray, fluorescence 635/667, stem cell growth factor project, primary screen (AID 1067).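 Note: measures binding of biotinylated aFGF2 protein to printed compounds on slides; z-score merges feature fluorescence and signal-to-noise across triplicate slides.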 Conditions: higher = more signal.
Assay [4] can be described thus: small molecules captured by biotinylated probe aFGF10 – biochemical, small-molecule microarray, fluorescence 635/667, stem cell growth factor project, primary screen (AID 1071).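 Note: score merges 667 nm spot intensity and signal to noise from triplicate slides.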 As to conditions: higher = more signal.
The target of assay [5] is Neurogenic locus notch homolog protein 2 (Homo sapiens) (UniProt Q04721). The experiment in a line: small molecules binding Notch2 protein – biochemical, small-molecule microarray, 635 nm fluorescence, stem cell growth factors, primary screen (AID 1073). As to conditions: higher = more signal.
Assay [6] addresses Pro-neuregulin-1, membrane-bound isoform (Homo sapiens) (UniProt Q02297). In words: small molecules binding neuregulin-1 protein – biochemical, small-molecule microarray, fluorescence 635/667, psychiatric disease protein project, primary screen (AID 1075).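 Note: score combines 667 nm spot fluorescence with signal to noise.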 As to conditions: NRG1 binding, 635 nm fluorescence, higher = more signal.
The test system of assay [7] is Neuregulin-1 EGF-like domain. In words: small molecules binding NRG1 EGF domain – biochemical, small-molecule microarray, 635 nm fluorescence, primary screen (AID 1081).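 Note: binding of the protein to compounds printed on small-molecule microarray slides.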 Conditions: higher = more signal.
The nature of assay [8]: FRG1 expression reporter modulators in myotubes – cell-based, C2C12 myotubes, firefly/Renilla luciferase, luminescence, FRG1 inhibition for FSHD, primary screen (AID 1084). Conditions: FRG1 promoter luciferase, higher = more signal, called active from +8 up or from −8 down.
The nature of assay [9]: small molecules captured by biotinylated probe aFST – biochemical, small-molecule microarray, fluorescence 635/667, stem cell growth factor project, primary screen (AID 1086).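 Note: score merges 667 nm fluorescence with signal-to-noise of each printed compound spot.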 Conditions: higher = more signal.
Assay [10] in a line: binders of probe aHhip on microarray, primary screen, stem cell growth factor project, biochemical, small-molecule microarray, fluorescence 635/667 (AID 1087).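 Note: score merges spot fluorescence at 667nm with spot signal to noise ratio.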 Conditions: higher = more signal.
For assay [11], the system named is PRMT1 (protein arginine N-methyltransferase 1). The experiment in a line: small molecules binding arginine methyltransferase PRMT1 – biochemical, small-molecule microarray, 635 nm fluorescence, primary screen (AID 1088).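 Note: binding of Prmt1 protein to compounds spotted on small-molecule microarray slides.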 Conditions: higher = more signal.
The nature of assay [12]: growth effects on S. cerevisiae YJM789 – YJM789 clinical isolate, OD600, 24 h, basal, primary screen (AID 1089).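 Note: growth of clinical yeast isolate S. cerevisiae YJM 789 seeded 1000 cells per well; test concentration not given here.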 Conditions: higher = more signal, called active from +8 up or from −8 down.
Assay [13] is described as follows: S. pombe growth modifiers, basal conditions – strain 972, OD600, 24 h, no modulator, primary screen (AID 1090).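 Note: basal condition with compound alone and no growth modifier present; test concentration not given here.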 As to conditions: S. pombe 972 growth, higher = more signal, called active from +8 up or from −8 down.
The nature of assay [14]: budding yeast growth modifiers under rapamycin – strain BY4716, OD600, 96 h, primary screen (AID 1091). Note: test concentration not given here. As to conditions: S. cerevisiae BY4716 + rapamycin, higher = more signal, called active from +8 up or from −8 down.
The target of assay [15] is Torsin-1A-interacting protein 2 (Homo sapiens) (UniProt Q8NFQ8). In words: small molecules binding lysate-expressed LULL1 – cell lysate, human LULL1 lysate, 635/667 nm fluorescence, primary screen (AID 1092).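 Note: probe is lysate of COS7 cells overexpressing human LULL1; score merges per-feature 667 nm fluorescence with signal-to-noise.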 Conditions: small-molecule microarray, hLULL1 lysate binding, 635 nm fluorescence; higher = more signal.
Chain of Torsin-1A-interacting protein 2 (Homo sapiens) (Q8NFQ8 whole entry, looked up): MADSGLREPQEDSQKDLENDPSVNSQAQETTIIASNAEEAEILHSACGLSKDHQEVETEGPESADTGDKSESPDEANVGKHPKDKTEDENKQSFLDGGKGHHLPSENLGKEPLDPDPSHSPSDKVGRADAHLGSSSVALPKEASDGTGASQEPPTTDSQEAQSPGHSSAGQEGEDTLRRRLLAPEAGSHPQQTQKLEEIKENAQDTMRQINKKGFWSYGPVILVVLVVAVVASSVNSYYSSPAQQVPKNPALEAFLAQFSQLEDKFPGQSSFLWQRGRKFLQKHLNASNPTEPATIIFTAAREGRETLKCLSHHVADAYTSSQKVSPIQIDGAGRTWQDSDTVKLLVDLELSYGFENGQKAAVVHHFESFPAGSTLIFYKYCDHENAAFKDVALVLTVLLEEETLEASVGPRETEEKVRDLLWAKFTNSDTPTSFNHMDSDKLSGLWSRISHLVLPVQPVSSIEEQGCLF
The nature of assay [16]: optical density change of DRC41 E. coli – strain DRC41, OD650, 24 h, E. coli filamentation project, primary screen (AID 1093).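 Note: MC1000 strain lacking acrAB efflux and sulA so SOS filamentation is blocked; test concentration not given here.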 Conditions: E. coli DRC41 growth, higher = more signal, called active from +8 up or from −8 down.
A short description of assay [17]: probe aLefty2 binding to arrayed compounds – biochemical, biotinylated probe, 635/667 nm fluorescence, primary screen (AID 1094).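 Note: score merges spot fluorescence near 667 nm with spot signal-to-noise ratio.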 Conditions: small-molecule microarray, higher = more signal.
Assay [18] concerns Noggin (protein binding on small-molecule microarray). The experiment in a line: small molecules binding Noggin protein – biochemical, 635/667 nm fluorescence, primary screen (AID 1095).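 Note: score merges 667 nm feature fluorescence with signal to noise over triplicate slides.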 Conditions: 635 nm fluorescence, higher = more signal.
The target in assay [19] is Neurogenic locus notch homolog protein 3 (Homo sapiens) (UniProt Q9UM47). The experiment in a line: small molecules binding NOTCH3 protein – biochemical, 635/667 nm fluorescence, primary screen (AID 1096). Conditions: small-molecule microarray, 635 nm fluorescence, higher = more signal.
Chain of Neurogenic locus notch homolog protein 3 (Homo sapiens) (Q9UM47 whole entry, looked up): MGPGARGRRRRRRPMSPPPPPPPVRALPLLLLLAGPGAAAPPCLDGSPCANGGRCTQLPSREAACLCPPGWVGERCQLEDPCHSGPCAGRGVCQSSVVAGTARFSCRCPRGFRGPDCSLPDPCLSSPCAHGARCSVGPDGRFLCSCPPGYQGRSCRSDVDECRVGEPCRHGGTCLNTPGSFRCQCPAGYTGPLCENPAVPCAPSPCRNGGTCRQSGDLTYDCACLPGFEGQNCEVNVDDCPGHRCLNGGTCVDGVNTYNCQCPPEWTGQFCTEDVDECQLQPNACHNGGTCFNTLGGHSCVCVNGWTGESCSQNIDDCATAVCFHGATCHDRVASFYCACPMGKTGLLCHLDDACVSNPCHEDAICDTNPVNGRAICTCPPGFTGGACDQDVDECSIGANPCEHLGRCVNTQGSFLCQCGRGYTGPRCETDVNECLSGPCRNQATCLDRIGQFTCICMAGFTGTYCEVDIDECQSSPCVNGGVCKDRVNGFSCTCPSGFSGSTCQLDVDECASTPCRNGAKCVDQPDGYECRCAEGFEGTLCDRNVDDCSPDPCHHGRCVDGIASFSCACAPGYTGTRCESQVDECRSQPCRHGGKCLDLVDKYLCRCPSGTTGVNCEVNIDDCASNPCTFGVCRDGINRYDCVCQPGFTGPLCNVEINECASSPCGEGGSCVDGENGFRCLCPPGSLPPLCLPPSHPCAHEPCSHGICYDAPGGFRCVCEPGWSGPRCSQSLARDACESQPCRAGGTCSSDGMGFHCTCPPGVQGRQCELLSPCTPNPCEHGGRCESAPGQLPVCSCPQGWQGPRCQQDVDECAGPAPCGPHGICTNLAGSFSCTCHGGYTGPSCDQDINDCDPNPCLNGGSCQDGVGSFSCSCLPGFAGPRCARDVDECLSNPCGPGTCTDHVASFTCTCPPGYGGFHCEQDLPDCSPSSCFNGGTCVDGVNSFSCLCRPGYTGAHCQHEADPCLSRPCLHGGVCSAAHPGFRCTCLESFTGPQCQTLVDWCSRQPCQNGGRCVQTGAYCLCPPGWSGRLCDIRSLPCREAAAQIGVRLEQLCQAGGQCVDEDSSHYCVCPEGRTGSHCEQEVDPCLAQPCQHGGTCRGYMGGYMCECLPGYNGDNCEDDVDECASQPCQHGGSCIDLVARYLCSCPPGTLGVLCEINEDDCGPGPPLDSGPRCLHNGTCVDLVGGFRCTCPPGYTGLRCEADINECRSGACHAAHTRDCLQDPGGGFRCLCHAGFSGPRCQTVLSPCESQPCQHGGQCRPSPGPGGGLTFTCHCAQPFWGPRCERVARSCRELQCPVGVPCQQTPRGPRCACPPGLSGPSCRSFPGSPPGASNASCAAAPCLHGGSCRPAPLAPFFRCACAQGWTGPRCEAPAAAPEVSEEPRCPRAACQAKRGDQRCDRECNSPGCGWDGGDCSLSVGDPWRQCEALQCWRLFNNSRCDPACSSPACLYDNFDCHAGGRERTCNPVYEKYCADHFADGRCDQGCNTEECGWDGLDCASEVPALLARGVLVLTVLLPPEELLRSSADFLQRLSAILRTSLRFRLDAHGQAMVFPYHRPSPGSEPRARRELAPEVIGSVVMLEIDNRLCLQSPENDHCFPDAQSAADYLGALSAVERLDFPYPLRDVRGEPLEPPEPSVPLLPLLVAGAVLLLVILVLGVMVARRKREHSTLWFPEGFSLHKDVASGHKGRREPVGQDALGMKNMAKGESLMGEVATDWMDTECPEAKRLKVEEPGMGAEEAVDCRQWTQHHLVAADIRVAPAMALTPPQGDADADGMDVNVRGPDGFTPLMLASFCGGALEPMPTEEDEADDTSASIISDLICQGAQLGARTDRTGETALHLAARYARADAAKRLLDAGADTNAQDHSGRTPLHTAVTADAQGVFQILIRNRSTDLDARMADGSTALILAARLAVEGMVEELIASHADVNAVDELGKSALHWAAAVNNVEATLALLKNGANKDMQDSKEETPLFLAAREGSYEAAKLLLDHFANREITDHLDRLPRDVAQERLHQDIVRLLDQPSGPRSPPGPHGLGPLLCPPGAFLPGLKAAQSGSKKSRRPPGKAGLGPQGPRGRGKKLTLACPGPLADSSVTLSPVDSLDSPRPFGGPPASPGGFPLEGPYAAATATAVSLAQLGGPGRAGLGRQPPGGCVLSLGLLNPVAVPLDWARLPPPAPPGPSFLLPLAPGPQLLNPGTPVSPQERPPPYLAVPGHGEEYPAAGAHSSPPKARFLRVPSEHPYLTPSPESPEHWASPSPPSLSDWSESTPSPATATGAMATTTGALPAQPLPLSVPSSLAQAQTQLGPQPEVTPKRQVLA
Assay [20] in a line: probe aEGFR binding to arrayed compounds – biochemical, biotinylated probe, 635/667 nm fluorescence, primary screen (AID 1097).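 Note: probe is a biotinylated anti-EGFR antibody binding compounds printed on slides; score combines fluorescence near 667 nm and signal to noise of each spot.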 Conditions: small-molecule microarray, higher = more signal.

Chain of Pro-neuregulin-1, membrane-bound isoform (Homo sapiens) (Q02297 whole entry, looked up, the tested form may be a part, canonical isoform): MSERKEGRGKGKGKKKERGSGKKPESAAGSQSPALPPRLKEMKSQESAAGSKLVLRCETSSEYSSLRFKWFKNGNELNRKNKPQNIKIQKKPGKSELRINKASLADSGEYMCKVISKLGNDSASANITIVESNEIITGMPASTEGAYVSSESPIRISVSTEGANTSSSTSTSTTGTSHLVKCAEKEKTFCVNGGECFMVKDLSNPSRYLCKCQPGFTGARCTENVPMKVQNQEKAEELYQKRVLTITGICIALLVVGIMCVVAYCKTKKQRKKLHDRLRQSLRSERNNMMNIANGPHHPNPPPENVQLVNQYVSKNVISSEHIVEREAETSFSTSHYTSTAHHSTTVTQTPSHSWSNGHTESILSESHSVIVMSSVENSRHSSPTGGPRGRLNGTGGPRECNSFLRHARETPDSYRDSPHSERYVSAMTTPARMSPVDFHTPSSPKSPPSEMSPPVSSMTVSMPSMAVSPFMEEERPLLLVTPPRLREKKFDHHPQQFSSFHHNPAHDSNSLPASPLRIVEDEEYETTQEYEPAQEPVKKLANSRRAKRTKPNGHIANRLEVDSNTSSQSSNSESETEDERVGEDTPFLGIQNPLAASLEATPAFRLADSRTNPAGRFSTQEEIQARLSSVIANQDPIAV

As to `COc1ccc(C(O)C2C=CC3C(=O)N(c4ccccc4)C(=O)C3N2Nc2ccc(C#N)cc2)cc1OCc1ccccc1` (stereo not given), the composite z-score in [1] came to 1.98; in assay [2], 1.55; in [3], 0.19; in assay [4], 0.472; in assay [5] it was 1.34; in [6] it was 2.02. The composite z-score is 0.823 in assay [7]; 1.09 in assay [9]; 0.0053 in assay [10]; 1.3 in assay [11]; 2.6 in assay [15]; 0.455 in [17]. Further, the composite z-score is -0.634 in assay [18], 1.11 in assay [19] and 0.0808 in assay [20]. The z-score in assay [8] was 0.686 (inactive); in assay [12] it was -0.598 (inactive); in assay [13], 1.66 (inactive); in assay [14], 1.38 (inactive); in assay [16], -1.16 (inactive).
`CN1C(=O)[C@@H]2[C@@H](CC(COc3ccccc3)=C3[C@@H](CCc4ccccc4)OB(O)C[C@@H]32)C1=O`: the composite z-score in [1] was -0.124; in assay [2] it was 0.275; in assay [3] it was -0.0415; in assay [4] it was 0.121; in assay [5] it was 0.371; in [6], 0.445. The composite z-score in assay [7] was 0.56; in assay [9] it was 0.0157; in assay [10], -0.0994; in assay [11] it was 0.359; in assay [15], 0.384; in [17] it was -0.205. The composite z-score in [18] was 0.231; in assay [19], -0.138; in [20], -0.15. Also, the z-score is -0.799 (inactive) in assay [8]; -0.973 (inactive) in assay [12]; -0.793 (inactive) in [13]; -0.862 (inactive) in assay [14]; -0.372 (inactive) in assay [16].
As for `O=C1O[C@@H](c2ccccc2)[C@@H](c2ccccc2)N2[C@@H](c3ccc(OCCO)cc3)[C@]3(C(=O)Nc4ccc(C#CC5(O)CCCCCC5)cc43)[C@@H](C(=O)O)[C@H]12`, the composite z-score was 0.0507 in [1]; 0.733 in assay [2]; -0.0579 in [3]; 0.635 in assay [4]; 0.456 in assay [5]; 1.24 in assay [6]. Moreover, the composite z-score is 1.07 in assay [7]; 0.193 in [9]; 0.0176 in [10]; 1.35 in assay [11]; 2.64 in assay [15]; -0.166 in assay [17]. Besides, the values for the composite z-score in [18], in [19] and in assay [20] were 0.674, 0.743 and -0.0828, respectively. Further, the z-score in [8] is 0.259 (inactive); in assay [12], 2.79 (inactive); in assay [13] it was -0.256 (inactive); in [14], 0.757 (inactive); in assay [16], 2.21 (inactive).
For the molecule `O=C1C2C=CC(C(O)c3c(F)cccc3Cl)N(Nc3ccc([N+](=O)[O-])cc3)C2C(=O)N1c1ccccc1` (stereo not given), the composite z-score in [1] is 0.0505; in assay [2] it was 0.572; in [3], 0.147; in assay [4], 0.89; in assay [5], 1.61; in assay [6] it was 1.12. Moreover, the composite z-score was 1.01 in [7]; 1.37 in assay [9]; -0.0618 in [10]; 1.55 in assay [11]; 3.54 in [15]; 0.13 in assay [17]. Moreover, the figures for the composite z-score in [18], in assay [19] and in [20] were 0.432, 1.09 and -0.0021, respectively. The z-score in assay [8] was -1.18 (inactive); in [12] it was -1.01 (inactive); in assay [13] it was 1.35 (inactive); in assay [14], 4.59 (inactive); in assay [16] it was 0.636 (inactive).
Regarding `CCOC(=O)C1=C[C@@H](C(C)(C)C)N(S(=O)(=O)c2ccc(C)cc2)[C@H]1c1ccc(C#N)cc1`, the composite z-score in [1] was 0.116; in [2], 0.255; in assay [3] it was -0.0181; in [4], 0.707; in assay [5] it was 1.35; in [6], 1.32. Besides, the composite z-score in [7] was determined as 1.22; in [9], 0.313; in assay [10], 0.144; in assay [11], 1.56; in assay [15], 2.88; in assay [17], 0.419. The composite z-score in assay [18] amounted to 0.198; in [19], 1.01; in assay [20], 0.126. Besides, the z-score is -0.793 (inactive) in assay [8]; 0.3 (inactive) in assay [12]; 2.17 (inactive) in assay [13]; 1.75 (inactive) in assay [14]; 0.0374 (inactive) in assay [16].
